Source: PubChem BioAssay (National Center for Advancing Translational Sciences (NCATS))
The full list was thinned out, with hits kept by preference.
Methyltransferases = Primary Screen for Target Class Profiling of Small Molecule Inhibitors of Methyltransferases. purified enzyme, MTase-Glo SAH luminescence; active compounds read low. calls only at 40 µM. actives 3.9% (n = 25,000); call rule not given here
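Each enzyme was assayed with SAM and its substrate. SAH formation detected by MTase-Glo luminescence; single-point 40 uM screen[…].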
The depositor's hits bear a star; i = inactive; + = active, no number. % is set by controls: 0 for no effect and ±100 for the full control effect.

SMILES	Methyltransferases
COCC1CN(C)CC12CCN(S(=O)(=O)c1cccs1)CC2 (stereo unspecified)	i
Cc1cc(C)c(S(=O)(=O)NCCn2c(C)cnc2C2CCC2)cc1C	i
CC1OC2O[C@H]3[C@@H](OCC(O)[C@H]3O)OC(=O)C34CCC(C)(C)CC3C3=CCC5C6(C)CC(O)C(OC7OC(CO)C(O)C(O)C7O[C@@H]7OC[C@H](OC(=O)CC(C)(O)CC(=O)OC1C(OC1OCC(O)C(O)C1O)C2O)[C@@H](O)[C@H]7O)C(C)(CO)C6CCC5(C)C3(C)CC4 (stereo partly specified)	i
CCNC(=O)Nc1ccc(-c2nc3c(c(N4CCOC[C@@H]4C)n2)CCN(c2ncccn2)C3)cc1	i
COc1cc(C/C(=C/NC(C)=O)N(CC(=O)Cc2ccccc2)C(C)=O)cc2c1OCO2	i
Cc1ccc(CNC(=O)C2(C)Cn3nc(C(=O)NCCc4ccccc4C)cc3C(=O)N2C)cc1 (stereo unspecified)	i
CCCc1ccc(-c2nc(C3CCOC3)no2)cc1 (stereo unspecified)	i
CC(C)Cn1c(=O)c2ccccc2n2c(SCc3cccc(Cl)c3)nnc12	i
CC(C)(C)c1cc(/C=C(\C#N)C(N)=S)cc(C(C)(C)C)c1O	+
CC1=C[C@H](O)[C@H]2C(C)(C)CCC[C@]2(C)[C@@]1(O)CO	i
O=C(NCC1CCCO1)c1cc(-c2ccccc2F)cc2c1OCCN2Cc1cccnc1 (stereo unspecified)	i
O=C(c1cc2ccccc2[nH]1)N1CCCC2(C1)NC(=O)N(Cc1ccccc1)C2=O (stereo unspecified)	i
O=[N+]([O-])c1cccc2c(Br)[nH]nc12	+
Cc1ccc(NC(=O)Cn2nc3n(CC(C)C)c(=O)c4ccc(C(=O)NC(C)C)cc4n3c2=O)cc1	i
O=C(COc1ccccc1)NCC1CCCCC(=O)N1 (stereo unspecified)	i
CN1CCN(Cc2ccc(NC(=O)Nc3ccc(Oc4cc(NC(=O)C5CC5)ncn4)cc3)cc2C(F)(F)F)CC1	+
COc1cc(/C=C/C(=O)O[C@H]2[C@@H]3C=CO[C@@H](O[C@@H]4O[C@H](CO)[C@@H](O)[C@H](O)[C@H]4O)[C@@H]3[C@@]3(CO)O[C@@H]23)ccc1O	+
Cc1ccc(N2C(=O)c3cc(-c4ccco4)nn3CC2(C)C(=O)NC2CCCCC2)cc1C (stereo unspecified)	i
Cc1cc(C)cc(NC(=O)Cn2nc3n(CCC(C)C)c(=O)c4ccccc4n3c2=O)c1	i
O=C(CCc1nnc2n(Cc3ccc(F)cc3)c(=O)c3ccccc3n12)NCCc1ccccc1	i
COc1ccc(N2C(=O)c3cc4ccccc4n3CC2(C)C(=O)NCCC(C)C)cc1OC (stereo unspecified)	i
CS(=O)(=O)N1CCC2(CC1)CN(C(=O)c1ccc(N)nc1)Cc1ccccc1O2	i
CC(C)CCn1c(=O)c2ccccc2n2c(=O)n(Cc3ccccc3F)nc12	i
COc1ccc(NC(=O)Cn2nc3n(Cc4ccc(F)cc4)c(=O)c4ccccc4n3c2=O)cc1OC	i
Cc1ccc(NC(=O)CN(C)S(=O)(=O)c2ccc3[nH]c4c(c3c2)CCCC4)cc1F	i
SMILES	Methyltransferases
CCOc1ccc(-c2ccc(Cn3c(CC(C)(C)C(=O)O)c(SC(C)(C)C)c4cc(OCc5ccc(C)cn5)ccc43)cc2)cn1	+
Cc1ccc(NS(=O)(=O)c2ccc3[nH]c4c(c3c2)CCCC4)c(Br)c1	i
Nc1ccc(-c2nc3ccc(-c4nc5ccc(N)cc5[nH]4)cc3[nH]2)cc1	i
CCOc1ccc(CN(CCOC)C(=O)C2CC3(CCNCC3)CN2)cc1 (stereo unspecified)	i
CC1(C(=O)NC2CCCCC2)Cn2c(cc3occc32)C(=O)N1Cc1cccs1 (stereo unspecified)	i
CCC1CC2C(C)=CC3CCCCC3C2(C)C2(OC(=O)C(C)(O)OC2=O)O1 (stereo unspecified)	i
COc1ccc(CC(=O)N2Cc3ccccc3CC23CCCN(C(=O)CN)C3)cc1 (stereo unspecified)	i
Cc1ccc(CNC(=O)CSc2nnc3n(CCC(C)C)c(=O)c4ccccc4n23)cc1	i
CC(C)C1=CC2=CCC3[C@](C)(CCC[C@@]3(C)C(=O)O)C2CC1=O (stereo partly specified)	i
CC1(C(=O)NC2CCCCCC2)Cn2c(cc3occc32)C(=O)N1Cc1ccc(F)cc1 (stereo unspecified)	i
O=C(O)c1ccc2c(c1)nc(Nc1cccc(Cl)c1)c1ccncc12	+
O=C(O)CCc1cccc(O[C@@H]2O[C@H](CO)[C@@H](O)[C@H](O)[C@H]2O)c1O	+
Cc1ccc(CN2CCCCC23Cc2ccccc2CNC3=O)cc1C (stereo unspecified)	i
COc1ccc(CN2C(=O)c3cc4sccc4n3CC2(C)C(=O)NC2CCCCC2)cc1OC (stereo unspecified)	i
C[S+](=O)([O-])N1CC2(CCCCN2Cc2ccc(Cl)cc2)Cc2ccccc21 (stereo unspecified)	i
C/C=C(\C)C(=O)OC1C(C)C2(O)C(C=C(CO)CC3(O)C(=O)C(C)=CC32)C2C(C)(C)C12OC(C)=O (stereo unspecified)	i
COc1ccccc1N1CCN([C@@H]2[C@H](O)[C@H](CO)O[C@@H]2CN(Cc2ccc(F)cc2)Cc2ccc(F)cc2)CC1	i
